Test results from PubChem BioAssay (NCATS).
Results filed as inconclusive are left out. Values without a mark were called inactive. Activity calls are given as the source filed them. Calls come from the whole dose curve; as a rule, active = well fitted cell-killing curve with a large enough effect; inconclusive = small, poorly fitted or top-dose-only effect; inactive = flat fitted curve, though single readings scatter.

Assay: Cell Viability - LYMP2-006 (AID 978);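 note: cells exposed to compound for 24 hours; % is set by controls: 0 for no effect and ±100 for the full control effect; nearly all actives have a fitted effect of over 60% in size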
Details: LYMP2-006 lymphoblastoid cell viability, qHTS; series mostly up to 92.2 µM; activity change, negative = cytotoxicity: at the top concentration
Summary of the method: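 Human lymphoblastoid cells (LYMP2-006), 2500/well in complete medium, were treated with compound for 24 hr at 37 C. Cellular ATP was read by CellTiter-Glo luminescence after 30 min, and AC50 values came from Hill-equation fits of concentration-response data.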

| SMILES | activity change, negative = cytotoxicity [%] | outcome |
| --- | --- | --- |
| Cc1ccc(-c2cc(C(F)(F)F)nn2-c2ccc(S(N)(=O)=O)cc2)cc1 | -3.56 |  |
| CC(C)C(=O)Nc1ccc([N+](=O)[O-])c(C(F)(F)F)c1 | -4.47 |  |
| Cn1c(=O)c2[nH]cnc2n(C)c1=O | -24.8 |  |
| Cc1cn([C@H]2C=C[C@@H](CO)O2)c(=O)[nH]c1=O |  | inactive |
| Clc1ccc(C(c2ccccc2Cl)C(Cl)Cl)cc1 (stereo not drawn) | -9.75 |  |
| COc1ccc2[nH]cc(CCNC(C)=O)c2c1 | 11.8 |  |
| Cn1c(=O)c2c(ncn2C)n(C)c1=O | -6.87 |  |
| O=c1c(-c2ccc(O)cc2)coc2cc(O)cc(O)c12 | -17.7 |  |
| Cc1cn([C@H]2C[C@H](N=[N+]=[N-])[C@@H](CO)O2)c(=O)[nH]c1=O | 6.29 |  |

Assay: Cell Viability - LYMP2-007 (AID 979);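 note: cells exposed to compound for 24 h before reading; 0% = DMSO only and the negative end = 92 µM tetraoctylammonium bromide; nearly all actives have a fitted effect of over 60% in size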
Details: LYMP2-007 lymphoblastoid cell viability; series mostly up to 92.2 µM; activity change, negative = cytotoxicity: at the top concentration
Summary of the method: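 Measured via luciferase-based ATP quantitation: lymphoblastoid cells, 24 hr compound exposure at 37 C, AC50 from Hill fits.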

| SMILES | activity change, negative = cytotoxicity [%] | outcome |
| --- | --- | --- |
| Cc1ccc(-c2cc(C(F)(F)F)nn2-c2ccc(S(N)(=O)=O)cc2)cc1 | -12.7 |  |
| CC(C)C(=O)Nc1ccc([N+](=O)[O-])c(C(F)(F)F)c1 | -19.1 |  |
| Cn1c(=O)c2[nH]cnc2n(C)c1=O | -7.33 |  |
| Cc1cn([C@H]2C=C[C@@H](CO)O2)c(=O)[nH]c1=O |  | inactive |
| Clc1ccc(C(c2ccccc2Cl)C(Cl)Cl)cc1 (stereo not drawn) | -16 |  |
| COc1ccc2[nH]cc(CCNC(C)=O)c2c1 | -5.4 |  |
| Cn1c(=O)c2c(ncn2C)n(C)c1=O | 1.83 |  |
| O=c1c(-c2ccc(O)cc2)coc2cc(O)cc(O)c12 | -22.3 |  |
| Cc1cn([C@H]2C[C@H](N=[N+]=[N-])[C@@H](CO)O2)c(=O)[nH]c1=O | -10.3 |  |

Assay: Cell Viability - LYMP2-008 (AID 980); note: % is set by controls: 0 for no effect and ±100 for the full control effect; nearly all actives have a fitted effect of over 60% in size
Details: LYMP2-008 lymphoblastoid cell viability, qHTS; series mostly up to 92.2 µM; activity change, negative = cytotoxicity: at the top concentration
Summary of the method: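 Measured: ATP-dependent luminescence, proportional to viable cell number, in human lymphoblastoid cells treated 24 hr with compound in complete culture medium. Values are AC50s from Hill-equation modelling of qHTS titrations.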

| SMILES | activity change, negative = cytotoxicity [%] | outcome |
| --- | --- | --- |
| Cc1ccc(-c2cc(C(F)(F)F)nn2-c2ccc(S(N)(=O)=O)cc2)cc1 | -10.7 |  |
| CC(C)C(=O)Nc1ccc([N+](=O)[O-])c(C(F)(F)F)c1 | -30 |  |
| Cn1c(=O)c2[nH]cnc2n(C)c1=O | 3.07 |  |
| Cc1cn([C@H]2C=C[C@@H](CO)O2)c(=O)[nH]c1=O |  | inactive |
| Clc1ccc(C(c2ccccc2Cl)C(Cl)Cl)cc1 (stereo not drawn) | -24.4 |  |
| COc1ccc2[nH]cc(CCNC(C)=O)c2c1 | 1.11 |  |
| Cn1c(=O)c2c(ncn2C)n(C)c1=O | -6.67 |  |
| O=c1c(-c2ccc(O)cc2)coc2cc(O)cc(O)c12 | -9.55 |  |
| Cc1cn([C@H]2C[C@H](N=[N+]=[N-])[C@@H](CO)O2)c(=O)[nH]c1=O | -15.5 |  |

Assay: Cell Viability - LYMP2-012 (AID 982);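 note: cellular ATP by luciferase luminescence where a drop means cytotoxicity; cells exposed to compound for one day before reading; 0% = DMSO only and full loss = 92 µM tetraoctylammonium bromide; nearly all actives have a fitted effect of over 55% in size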
Details: LYMP2-012 lymphoblastoid cell viability qHTS; series mostly up to 92.2 µM; activity change, negative = cytotoxicity: at the top concentration

| SMILES | activity change, negative = cytotoxicity [%] | outcome |
| --- | --- | --- |
| Cc1ccc(-c2cc(C(F)(F)F)nn2-c2ccc(S(N)(=O)=O)cc2)cc1 | -10.5 |  |
| CC(C)C(=O)Nc1ccc([N+](=O)[O-])c(C(F)(F)F)c1 | -8.2 |  |
| Cn1c(=O)c2[nH]cnc2n(C)c1=O | 4.57 |  |
| Cc1cn([C@H]2C=C[C@@H](CO)O2)c(=O)[nH]c1=O |  | inactive |
| Clc1ccc(C(c2ccccc2Cl)C(Cl)Cl)cc1 (stereo not drawn) | -2.99 |  |
| COc1ccc2[nH]cc(CCNC(C)=O)c2c1 | 5.92 |  |
| Cn1c(=O)c2c(ncn2C)n(C)c1=O | -1.37 |  |
| O=c1c(-c2ccc(O)cc2)coc2cc(O)cc(O)c12 | -23.8 |  |
| Cc1cn([C@H]2C[C@H](N=[N+]=[N-])[C@@H](CO)O2)c(=O)[nH]c1=O | -6.82 |  |

Assay: Cell Viability - LYMP2-014 (AID 983);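 note: plate controls were DMSO only for no effect and 92 µM tetraoctylammonium bromide for full effect; nearly all actives have a fitted effect of over 50% in size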
Details: LYMP2-014 lymphoblastoid cells, viability qHTS; series mostly up to 92.2 µM; activity change, negative = cytotoxicity: at the top concentration
Summary of the method: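 Quantitative HTS in lymphoblastoid cells: 24 hr compound exposure, then CellTiter-Glo ATP luminescence. Positive control was tetraoctylammonium bromide, 6.4pM to 92 uM.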

| SMILES | activity change, negative = cytotoxicity [%] | outcome |
| --- | --- | --- |
| Cc1ccc(-c2cc(C(F)(F)F)nn2-c2ccc(S(N)(=O)=O)cc2)cc1 | -9.09 |  |
| CC(C)C(=O)Nc1ccc([N+](=O)[O-])c(C(F)(F)F)c1 | -4.3 |  |
| Cn1c(=O)c2[nH]cnc2n(C)c1=O | -5.12 |  |
| Cc1cn([C@H]2C=C[C@@H](CO)O2)c(=O)[nH]c1=O |  | inactive |
| Clc1ccc(C(c2ccccc2Cl)C(Cl)Cl)cc1 (stereo not drawn) | -9.36 |  |
| COc1ccc2[nH]cc(CCNC(C)=O)c2c1 | -9.34 |  |
| Cn1c(=O)c2c(ncn2C)n(C)c1=O | -5.16 |  |
| O=c1c(-c2ccc(O)cc2)coc2cc(O)cc(O)c12 | -15.3 |  |
| Cc1cn([C@H]2C[C@H](N=[N+]=[N-])[C@@H](CO)O2)c(=O)[nH]c1=O | -4.57 |  |

Assay: Cell Viability - LYMP2-016 (AID 984);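 note: cells exposed to compound for 24 hours at 37 °C; % is set by controls: 0 for no effect and ±100 for the full control effect; nearly all actives have a fitted effect of over 55% in size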
Details: LYMP2-016 lymphoblastoid cell viability, qHTS; series mostly up to 92.2 µM; activity change, negative = cytotoxicity: at the top concentration
Summary of the method: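 Human lymphoblastoid LYMP2-016 cells, 2500 per well, treated with compounds for 24 h at 37 C. Viability read as intracellular ATP by CellTiter-Glo luminescence after 30 min at room temperature; AC50 from Hill fits of concentration-response.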

| SMILES | activity change, negative = cytotoxicity [%] | outcome |
| --- | --- | --- |
| Cc1ccc(-c2cc(C(F)(F)F)nn2-c2ccc(S(N)(=O)=O)cc2)cc1 | -12.1 |  |
| CC(C)C(=O)Nc1ccc([N+](=O)[O-])c(C(F)(F)F)c1 | -14.8 |  |
| Cn1c(=O)c2[nH]cnc2n(C)c1=O | -7.53 |  |
| Cc1cn([C@H]2C=C[C@@H](CO)O2)c(=O)[nH]c1=O |  | inactive |
| Clc1ccc(C(c2ccccc2Cl)C(Cl)Cl)cc1 (stereo not drawn) | -11.9 |  |
| COc1ccc2[nH]cc(CCNC(C)=O)c2c1 | 1.54 |  |
| Cn1c(=O)c2c(ncn2C)n(C)c1=O | -9.93 |  |
| O=c1c(-c2ccc(O)cc2)coc2cc(O)cc(O)c12 | -23.8 |  |
| Cc1cn([C@H]2C[C@H](N=[N+]=[N-])[C@@H](CO)O2)c(=O)[nH]c1=O | 2.75 |  |

Assay: Cell Viability - LYMP2-018 (AID 985);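 note: plate controls were DMSO only for no effect and tetraoctylammonium bromide at 92 µM for full effect; nearly all actives have a fitted effect of over 50% in size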
Details: LYMP2-018 lymphoblastoid cells, viability (qHTS); series mostly up to 92.2 µM; activity change, negative = cytotoxicity: at the top concentration
Summary of the method: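 In this qHTS viability assay, cells are treated for 24 hr and cellular ATP is quantified by luciferase-based luminescence, with tetraoctylammonium bromide as positive control.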

| SMILES | activity change, negative = cytotoxicity [%] | outcome |
| --- | --- | --- |
| Cc1ccc(-c2cc(C(F)(F)F)nn2-c2ccc(S(N)(=O)=O)cc2)cc1 | -14.4 |  |
| CC(C)C(=O)Nc1ccc([N+](=O)[O-])c(C(F)(F)F)c1 | -13.1 |  |
| Cn1c(=O)c2[nH]cnc2n(C)c1=O | -8.44 |  |
| Cc1cn([C@H]2C=C[C@@H](CO)O2)c(=O)[nH]c1=O |  | inactive |
| Clc1ccc(C(c2ccccc2Cl)C(Cl)Cl)cc1 (stereo not drawn) | -27 |  |
| COc1ccc2[nH]cc(CCNC(C)=O)c2c1 | 9.02 |  |
| Cn1c(=O)c2c(ncn2C)n(C)c1=O | -1.31 |  |
| O=c1c(-c2ccc(O)cc2)coc2cc(O)cc(O)c12 | -24.2 |  |
| Cc1cn([C@H]2C[C@H](N=[N+]=[N-])[C@@H](CO)O2)c(=O)[nH]c1=O | -14.8 |  |
